The source of these data is PubChem BioAssay (EPA / NIEHS).

Conditions in all cases: mRNA level, 48 h; actives raise or lower the signal
Read-out in experiment [1]: Apolipoprotein A-V (APOA5) gene, APOA5 (gene 116519)
In words: LTEA_HepaRG_APOA5: Life Technologies and Expression Analysis (LTEA) Assay for Apolipoprotein A-V (APOA5) gene using HepaRG (AID 2283474). The method in brief:
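Concentration-response of APOA5 expression in HepaRG: eight half-log doses to 100 uM, 48 h, qRT-PCR normalized to ACTB/GAPDH/POLR2A, bidirectional fitting with 0.5% DMSO as baseline.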

Read-out in experiment [2]: Apoptosis regulator Bcl-2 (Homo sapiens) (UniProt P10415)
In words: LTEA_HepaRG_BCL2: Life Technologies and Expression Analysis (LTEA) Assay for Bcl-2 gene using HepaRG (AID 2283475). The method, boiled down: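 Differentiated HepaRG cells in serum-free induction medium were exposed for 48 h to eight half-log concentrations up to 100 uM in 0.5% DMSO, in duplicate. BCL2 mRNA was quantified by TaqMan qRT-PCR normalised to ACTB, GAPDH and POLR2A, with bidirectional fitting versus DMSO.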

Read-out in experiment [3]: Bcl-2 (BID) gene, BID (gene 637)
The experiment is described as follows: LTEA_HepaRG_BID: Life Technologies and Expression Analysis (LTEA) Assay for Bcl-2 (BID) gene using HepaRG (AID 2283476). The method, boiled down: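 Differentiated HepaRG cells in serum-free induction medium were exposed in duplicate for 48 h to eight half-log concentrations up to 100 uM in 0.5% DMSO. BID mRNA was quantified by qRT-PCR, normalized to ACTB, GAPDH and POLR2A.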

Read-out in experiment [4]: Caspase-3 (Homo sapiens) (UniProt P42574)
The experiment is described as follows: LTEA_HepaRG_CASP3: Life Technologies and Expression Analysis (LTEA) Assay for cysteine-aspartic acid protease (CASP3) using HepaRG (AID 2283477). The method, boiled down:
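Transcript-level assay: CASP3 mRNA in human HepaRG after 48 h treatment, eight half-log concentrations from 100 uM in 0.5% DMSO, quantified by qRT-PCR.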

Read-out in experiment [5]: Cytochrome P450 (CYP24A1), CYP24A1 (gene 1591)
In words: LTEA_HepaRG_CYP24A1: Life Technologies and Expression Analysis (LTEA) Assay for Cytochrome P450 (CYP24A1) using HepaRG (AID 2283478). The method, boiled down: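 Gene expression of CYP24A1 by TaqMan qRT-PCR in HepaRG after 48 h treatment, highest concentration 100 uM; activity fitted in both directions relative to DMSO vehicle.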

Read-out in experiment [6]: Cytochrome P450 (CYP1A2), CYP1A2 (gene 1544)
The experiment is described as follows: LTEA_HepaRG_CYP1A2: Life Technologies and Expression Analysis (LTEA) Assay for Cytochrome P450 (CYP1A2) using HepaRG (AID 2283479). The method in brief:
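In duplicate wells, HepaRG cultures maintained in 0.5% DMSO were treated 48 h across an 8-point, half-log series topping at 100 uM; phenobarbital (1 mM) served as induction control. Expression was read by qRT-PCR.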

Read-out in experiment [7]: cysteine-aspartic acid protease (CASP8), CASP8 (gene 841)
In words: LTEA_HepaRG_CASP8: Life Technologies and Expression Analysis (LTEA) Assay for cysteine-aspartic acid protease (CASP8) using HepaRG (AID 2283480). The method in brief: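 HepaRG, 48 h exposure, duplicate wells; 8 conc, half-log from 100 uM, 0.5% DMSO. Serum-free induction medium. CASP8 mRNA by TaqMan qRT-PCR, norm. ACTB/GAPDH/POLR2A; gain/loss fitted vs DMSO.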

Read-out in experiment [8]: Cytochrome P450 (CYP2B6), CYP2B6 (gene 1555)
In words: LTEA_HepaRG_CYP2B6: Life Technologies and Expression Analysis (LTEA) Assay for Cytochrome P450 (CYP2B6) using HepaRG (AID 2283481). The method, boiled down: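 Human HepaRG, 48 h dosing, 0.5% DMSO vehicle, top dose 100 uM. CYP2B6 transcript by qRT-PCR, housekeeping-normalized, bidirectional curve fit.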

Read-out in experiment [9]: Cytochrome P450 2C19 (Homo sapiens) (UniProt P33261)
In words: LTEA_HepaRG_CYP2C19: Life Technologies and Expression Analysis (LTEA) Assay for CYP2C19 using HepaRG (AID 2283482). The method, boiled down:
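Endpoint: CYP2C19 mRNA change, bidirectional fit vs 0.5% DMSO. Cells: HepaRG, 48 h exposure, eight-point series topping at 100 uM. Quantitation: qRT-PCR normalized to ACTB, GAPDH, POLR2A.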

Read-out in experiment [10]: CYP2C8 (gene 1558)
The experiment is described as follows: LTEA_HepaRG_CYP2C8: Life Technologies and Expression Analysis (LTEA) Assay for CYP2C8 using HepaRG (AID 2283483). The method, boiled down:
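CYP2C8 mRNA induction or loss, by qRT-PCR normalized to ACTB/GAPDH/POLR2A, is read in HepaRG cells after 48 h treatment. Concentrations run from 100 uM down in half-log dilutions, with 0.5% DMSO as vehicle and baseline.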

Read-out in experiment [11]: CYP2C9 (gene 1559)
The experiment is described as follows: LTEA_HepaRG_CYP2C9: Life Technologies and Expression Analysis (LTEA) Assay for CYP2C9 using HepaRG (AID 2283484). The method, boiled down:
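Cells plated 48 h, switched to serum-free induction medium, then treated in duplicate for 48 h at eight concentrations (max 100 uM, 0.5% DMSO). RNA then analysed by qRT-PCR for CYP2C9; curves fitted in both directions relative to DMSO.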

Read-out in experiment [12]: CYP2E1 (gene 1571)
The experiment is described as follows: LTEA_HepaRG_CYP2E1: Life Technologies and Expression Analysis (LTEA) Assay for CYP2E1 using HepaRG (AID 2283485). The method, boiled down:
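HepaRG cells in serum-free induction medium exposed 48 h to test chemicals, 8 half-log concentrations up to 100 uM in 0.5% DMSO, duplicate. CYP2E1 mRNA by qRT-PCR, normalized to ACTB, GAPDH, POLR2A; bidirectional fit versus DMSO.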

Read-out in experiment [13]: CYP4A11 (gene 1579)
The experiment is described as follows: LTEA_HepaRG_CYP4A11: Life Technologies and Expression Analysis (LTEA) Assay for CYP4A11 using HepaRG (AID 2283486). The method, boiled down:
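Human hepatic HepaRG cultures receive duplicate 48 h exposures across a concentration-response series topping at 100 uM. Expression changes in CYP4A11 are measured by qRT-PCR relative to DMSO controls.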

Read-out in experiment [14]: Cytochrome P450 3A4 (Homo sapiens) (UniProt P08684)
In words: LTEA_HepaRG_CYP3A4: Life Technologies and Expression Analysis (LTEA) Assay for CYP3A4 using HepaRG (AID 2283487). The method in brief:
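Differentiated HepaRG cells, plated 48 h, then dosed 48 h in serum-free induction medium with 0.5% DMSO, 8 half-log concentrations up to 100 uM, duplicate. CYP3A4 mRNA by qRT-PCR, normalized to ACTB/GAPDH/POLR2A; bidirectional fit versus DMSO.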

Read-out in experiment [15]: DNA damage-inducible transcript 3 (DDIT3), DDIT3 (gene 1649)
The experiment is described as follows: LTEA_HepaRG_DDIT3: Life Technologies and Expression Analysis (LTEA) Assay for DNA damage-inducible transcript 3 (DDIT3) using HepaRG (AID 2283488). The method, boiled down:
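Differentiated human HepaRG cells in serum-free induction medium were exposed in duplicate for 48 h to 8 concentrations (top 100 uM, half-log steps, 0.5% DMSO). DDIT3 mRNA measured by TaqMan qRT-PCR, normalized to ACTB/GAPDH/POLR2A; bidirectional fit versus DMSO.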

Read-out in experiment [16]: Pro-epidermal growth factor (Homo sapiens) (UniProt P01133)
In words: LTEA_HepaRG_EGF: Life Technologies and Expression Analysis (LTEA) Assay for Epidermal growth factor (EGF) using HepaRG (AID 2283489). The method, boiled down:
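Concentration-response mRNA assay: HepaRG cells dosed 48 h (max 100 uM, 0.5% DMSO), EGF measured by qRT-PCR and normalized to ACTB/GAPDH/POLR2A.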

Read-out in experiment [17]: Early growth response protein 1 (EGR1) transcription factor, EGR1 (gene 1958)
In words: LTEA_HepaRG_EGR1: Life Technologies and Expression Analysis (LTEA) Assay for Early growth response protein 1 (EGR1) transcription factor using HepaRG (AID 2283490). The method in brief:
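Read-out is EGR1 mRNA level by qRT-PCR, normalized to three housekeeping genes and analysed for gain or loss of signal against 0.5% DMSO. Source cells: human HepaRG, treated 48 h at up to 100 uM in half-log dilutions.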

Read-out in experiment [18]: Ezrin (EZR), EZR (gene 7430)
In words: LTEA_HepaRG_EZR: Life Technologies and Expression Analysis (LTEA) Assay for Ezrin (EZR) using HepaRG (AID 2283491). The method in brief: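 EZR transcript levels came from Fluidigm qRT-PCR and were normalized to three housekeeping genes after 48 h chemical exposure of HepaRG cells. Dosing used an 8-point half-log series with a 100 uM top concentration in 0.5% DMSO, tested in duplicate; both directions were fitted versus vehicle.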

Read-out in experiment [19]: Cytochrome P450 3A7 (Homo sapiens) (UniProt P24462)
In words: LTEA_HepaRG_CYP3A7: Life Technologies and Expression Analysis (LTEA) Assay for CYP3A7 using HepaRG (AID 2283492). The method, boiled down: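 qRT-PCR of CYP3A7 in HepaRG lysates after 48 h treatment; concentration-response (8 points, max 100 uM) analysed bidirectionally relative to 0.5% DMSO controls.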

Activity calls are given as the source filed them. How the source made its calls: active means hit-call score of the fitted dose curve at least 0.9, where 1 is the maximum; inactive means score below 0.9.

Sequence of Cytochrome P450 2C19 (Homo sapiens) (P33261 whole entry, looked up): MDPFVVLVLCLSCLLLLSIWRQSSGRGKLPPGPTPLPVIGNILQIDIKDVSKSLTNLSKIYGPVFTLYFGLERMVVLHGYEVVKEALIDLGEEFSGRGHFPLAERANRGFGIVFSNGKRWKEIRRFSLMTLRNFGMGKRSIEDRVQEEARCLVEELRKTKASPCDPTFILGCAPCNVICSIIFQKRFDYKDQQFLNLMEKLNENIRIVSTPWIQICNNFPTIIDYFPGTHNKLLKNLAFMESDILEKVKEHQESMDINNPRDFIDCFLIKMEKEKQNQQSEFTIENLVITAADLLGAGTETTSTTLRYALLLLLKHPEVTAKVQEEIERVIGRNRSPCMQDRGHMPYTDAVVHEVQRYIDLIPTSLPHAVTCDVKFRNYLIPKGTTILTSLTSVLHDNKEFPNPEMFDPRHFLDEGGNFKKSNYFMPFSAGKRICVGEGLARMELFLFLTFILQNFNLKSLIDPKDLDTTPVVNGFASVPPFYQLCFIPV
Sequence of Cytochrome P450 3A4 (Homo sapiens) (P08684 whole entry, looked up): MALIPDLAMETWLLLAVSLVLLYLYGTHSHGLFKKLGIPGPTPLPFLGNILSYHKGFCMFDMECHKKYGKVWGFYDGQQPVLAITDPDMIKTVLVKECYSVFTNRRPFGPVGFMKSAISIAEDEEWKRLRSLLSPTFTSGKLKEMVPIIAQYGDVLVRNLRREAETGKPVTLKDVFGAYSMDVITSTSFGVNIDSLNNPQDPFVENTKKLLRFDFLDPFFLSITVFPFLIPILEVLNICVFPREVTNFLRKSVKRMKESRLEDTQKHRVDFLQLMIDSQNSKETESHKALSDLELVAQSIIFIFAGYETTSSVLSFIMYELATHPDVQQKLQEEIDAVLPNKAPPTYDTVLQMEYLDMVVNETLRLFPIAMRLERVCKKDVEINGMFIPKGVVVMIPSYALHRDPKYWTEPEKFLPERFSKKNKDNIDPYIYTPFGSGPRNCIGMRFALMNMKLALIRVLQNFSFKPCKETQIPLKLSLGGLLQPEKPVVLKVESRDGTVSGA
Sequence of Caspase-3 (Homo sapiens) (P42574 whole entry, looked up): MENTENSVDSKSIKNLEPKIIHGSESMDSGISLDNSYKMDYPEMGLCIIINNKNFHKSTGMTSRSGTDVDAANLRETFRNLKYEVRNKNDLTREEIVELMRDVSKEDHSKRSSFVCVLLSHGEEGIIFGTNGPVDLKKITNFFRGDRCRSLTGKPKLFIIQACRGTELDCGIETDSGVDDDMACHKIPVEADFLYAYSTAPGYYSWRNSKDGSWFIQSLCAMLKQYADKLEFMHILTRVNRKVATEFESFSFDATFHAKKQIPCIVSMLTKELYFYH
Sequence of Cytochrome P450 3A7 (Homo sapiens) (P24462 whole entry, looked up): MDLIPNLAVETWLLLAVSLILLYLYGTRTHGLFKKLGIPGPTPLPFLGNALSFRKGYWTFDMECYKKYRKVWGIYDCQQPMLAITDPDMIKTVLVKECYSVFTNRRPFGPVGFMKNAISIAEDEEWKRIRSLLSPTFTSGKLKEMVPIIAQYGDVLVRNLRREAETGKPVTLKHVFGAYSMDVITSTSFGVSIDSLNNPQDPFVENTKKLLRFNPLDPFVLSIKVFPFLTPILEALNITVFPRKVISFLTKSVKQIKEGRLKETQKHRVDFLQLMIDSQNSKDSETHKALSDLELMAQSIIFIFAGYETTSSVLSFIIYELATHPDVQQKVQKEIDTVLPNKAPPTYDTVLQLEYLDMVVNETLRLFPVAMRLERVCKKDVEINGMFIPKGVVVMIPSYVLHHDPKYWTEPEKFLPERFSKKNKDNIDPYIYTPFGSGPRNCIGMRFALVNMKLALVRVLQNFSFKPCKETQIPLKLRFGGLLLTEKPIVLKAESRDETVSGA
Sequence of Apoptosis regulator Bcl-2 (Homo sapiens) (P10415 whole entry, looked up): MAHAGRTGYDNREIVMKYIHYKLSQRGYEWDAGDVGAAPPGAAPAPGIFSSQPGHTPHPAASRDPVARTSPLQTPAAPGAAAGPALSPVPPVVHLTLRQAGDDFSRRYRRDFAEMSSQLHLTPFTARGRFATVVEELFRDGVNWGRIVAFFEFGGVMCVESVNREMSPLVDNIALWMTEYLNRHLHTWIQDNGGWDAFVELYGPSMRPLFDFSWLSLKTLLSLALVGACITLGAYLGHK

With `Clc1nc(Cl)c(Cl)c(Cl)c1Cl`, the call in experiment [1], in experiment [2], in [3], in [4], in experiment [5] and in [6] was inactive. The result in [7], in [8], in experiment [9], in experiment [10], in experiment [11] and in [12] was inactive. Further, the result in experiment [13], in experiment [14], in experiment [15], in [16], in [17] and in experiment [18] was inactive. In addition, in [19], the compound was classed as inactive.

The AC50 is the concentration giving half of the maximal activity seen. Consider `Cn1c(=O)c2c(ncn2C)n(C)c1=O`, for which the compound was called inactive in [1], in experiment [2], in experiment [3], in [4], in experiment [5] and in experiment [6]. The outcome in experiment [7], in experiment [9], in experiment [10], in experiment [11], in experiment [12] and in experiment [13] was inactive. The call in experiment [14], in experiment [15], in experiment [16], in [17], in experiment [18] and in experiment [19] was inactive. The AC50 in experiment [8] is 50 µM (active).

For `CC[C@H]1OC(=O)[C@H](C)[C@@H](O[C@H]2C[C@@](C)(OC)[C@@H](O)[C@H](C)O2)[C@H](C)[C@@H](O[C@@H]2O[C@H](C)C[C@H](N(C)C)[C@H]2O)[C@](C)(O)C[C@@H](C)C(=O)[C@H](C)[C@@H](O)[C@]1(C)O`, the outcome in [1], in experiment [2], in [3], in experiment [4], in experiment [5] and in experiment [7] was inactive. Also, the result in experiment [9], in [10], in experiment [11], in [13], in [15] and in experiment [16] was inactive. The compound was classed as inactive in [17] and in experiment [18]. Besides, the AC50 is 59.1 µM (active) in experiment [6]; 5.59 µM (active) in experiment [8]; 16 µM (active) in [12]; 19.6 µM (active) in experiment [14]; 13.9 µM (active) in experiment [19].
